CYP2C19 inh = human CYP2C19 inhibition. AID 778. inhibition, % at 5 µM. CYP2C19 Supersomes, luciferin-H EGE luminescence, 30 min. 96,000 tested, 21% active;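 active = CYP2C19 inhibition above a set limit at 5 µM in the primary screen, cut at about 50% in these data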;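 also: plate controls were negative control wells for no effect and 2.5 mM tranylcypromine positive control for full effect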
PostGolgi yeast = growth inhibition of a yeast mutant, post-Golgi transport screen | 98,000 tested, 0.9% active | inhibition, % at 10 µM | post-Golgi transport phenotypic cell assay | AID 739;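 also: yeast cells grown in 1536-well plates; yeast grown about 18 h at 30C before absorbance read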
CYP2C9 act = CYP2C9 (human) activation | P11712 | activation factor at 5 µM | 96,000 tested, 1.4% active | AID 1024 | recombinant CYP2C9, luciferin-H conversion, luminescence; active compounds read high; factor 1 = untreated enzyme, 0 = blocked;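 active = activation factor of 2 or more for CYP2C9 at a 5 µM dose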;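 also: 0 = sulfaphenazole-blocked wells and 1 = vehicle-only wells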
Target sequence (P11712 whole entry, looked up): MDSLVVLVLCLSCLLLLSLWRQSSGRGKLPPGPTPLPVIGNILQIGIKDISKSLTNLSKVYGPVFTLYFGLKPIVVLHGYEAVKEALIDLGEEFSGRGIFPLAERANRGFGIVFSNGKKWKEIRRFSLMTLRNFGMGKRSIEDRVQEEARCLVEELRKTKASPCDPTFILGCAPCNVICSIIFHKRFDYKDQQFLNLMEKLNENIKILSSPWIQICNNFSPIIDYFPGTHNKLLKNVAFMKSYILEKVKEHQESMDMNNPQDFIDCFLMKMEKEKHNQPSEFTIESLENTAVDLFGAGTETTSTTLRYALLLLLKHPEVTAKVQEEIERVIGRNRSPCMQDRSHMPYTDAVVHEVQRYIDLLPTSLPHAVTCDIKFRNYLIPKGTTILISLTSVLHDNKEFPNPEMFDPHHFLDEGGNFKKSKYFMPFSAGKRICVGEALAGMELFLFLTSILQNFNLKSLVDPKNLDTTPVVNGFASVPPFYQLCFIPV
CYP2C19 act = activators of human cytochrome P450 2C19; recombinant CYP2C19, luciferin-H EGE luminescence; active compounds read high; 0 = fully inhibited enzyme, 1 = untreated enzyme; activation factor at 5 µM; 96,000 tested, under 10 active;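 active = activation factor of at least 2 at 5 µM in the primary screen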;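 also: 0 = wells with 2.5 mM tranylcypromine and 1 = vehicle-only wells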
CYP2C9 inh = human CYP2C9 inhibition. CYP2C9 Supersomes, luciferin-H conversion, luminescence. inhibition, % at 5 µM. 96,000 tested, 20% active;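 active = blocking of liver enzyme CYP2C9 beyond about 50% at 5 µM, limit read from the data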
PostGolgi ctrl = yeast control strain growth, post-Golgi counter-screen. efflux-deficient yeast background strain, growth absorbance A615, 16 h. inhibition, % at 10 µM. 98,000 tested, 5% active. AID 738
Numbers without * were called inactive. Only some compounds are listed: those with a hit (about 32% of all), similar ones and a draw of the others. Rule as the data show it, unless noted: active = inhibition above about 30%; inactive = the rest.

What do the screens show for `CC(C)c1ccc(OCC(=O)Nc2cccc3c2CCCC3)cc1`?
CYP2C19 inh: 8; PostGolgi yeast: 0; CYP2C9 act: 1; CYP2C19 act: 0.9; CYP2C9 inh: -3; PostGolgi ctrl: -10

What do the screens show for `Cc1nonc1OC(C)CNc1ccc([N+](=O)[O-])cc1` (centres undefined)?
CYP2C19 inh: 98*; PostGolgi yeast: -1; CYP2C9 act: 0.4; CYP2C19 act: 0; CYP2C9 inh: 63*; PostGolgi ctrl: 35*

Results for CCOC(=O)N1CCN(C(=O)c2ccc3c(=O)n(CCC4=CCCCC4)c(=S)[nH]c3c2)CC1 ?
CYP2C19 inh: 4; PostGolgi yeast: -6; CYP2C9 act: 1; CYP2C19 act: 1; CYP2C9 inh: 0; PostGolgi ctrl: -1

How did COc1ccc(N(CC(=O)Nc2ccccc2SC)S(C)(=O)=O)cc1OC do in these assays?
CYP2C19 inh: 14; PostGolgi yeast: 6; CYP2C9 act: 0.8; CYP2C19 act: 0.9; CYP2C9 inh: 25; PostGolgi ctrl: -4

What do the screens show for `CCOC(=O)N1CCC(NC(=O)c2cc3c(C)nc4ccccc4c3o2)CC1`?
CYP2C19 inh: 40; PostGolgi yeast: -4; CYP2C9 act: 0.4; CYP2C19 act: 0.6; CYP2C9 inh: 61*; PostGolgi ctrl: -2

How did CC(C)N(Cc1nc(-c2ccccc2)no1)C(=O)CN(C)S(=O)(=O)c1ccc(Br)cc1 do in these assays?
CYP2C19 inh: 52*; PostGolgi yeast: 10; CYP2C9 act: 0.4; CYP2C19 act: 0.5; CYP2C9 inh: 58*; PostGolgi ctrl: 62*

How did CC1CCc2c(sc3ncnc(N4CCOCC4)c23)C1 (centres undefined) do in these assays?
CYP2C19 inh: 47; PostGolgi yeast: 24; CYP2C9 act: 0.9; CYP2C19 act: 0.5; CYP2C9 inh: 13; PostGolgi ctrl: 10

How did CCn1nc(C(=O)OC(C(=O)c2c[nH]c3ccccc23)c2ccccc2)c2ccccc2c1=O (centres undefined) do in these assays?
CYP2C19 inh: 34; PostGolgi yeast: -5; CYP2C9 act: 0.3; CYP2C19 act: 0.7; CYP2C9 inh: 74*; PostGolgi ctrl: 2

What do the screens show for `COC(=O)c1sccc1NC(=O)CSc1nnnn1-c1ccccc1F`?
CYP2C19 inh: 4; PostGolgi yeast: 0; CYP2C9 act: 2.1*; CYP2C19 act: 1; CYP2C9 inh: -114; PostGolgi ctrl: 29

Results for COc1cc(-c2nn3c(Cc4ccccc4)nnc3s2)cc(OC)c1OC ?
CYP2C19 inh: 53*; PostGolgi yeast: 20; CYP2C9 act: 0.3; CYP2C19 act: 0.5; CYP2C9 inh: 70*; PostGolgi ctrl: 43*

What do the screens show for `Cc1nc2cc(Cl)ccc2n1-c1ccccc1`?
CYP2C19 inh: 80*; PostGolgi yeast: 5; CYP2C9 act: 0.8; CYP2C19 act: 0.2; CYP2C9 inh: 16; PostGolgi ctrl: 17

What do the screens show for `CC(C)(C)C1CC=C2C(C#N)=C(N)C(C#N)(C#N)C(c3cccs3)C2C1` (centres undefined)?
CYP2C19 inh: 57*; CYP2C9 act: 0.1; CYP2C19 act: 0.4; CYP2C9 inh: 90*

What do the screens show for `O=C(NCc1ccccn1)C1CCN(S(=O)(=O)c2ccccc2)CC1`?
CYP2C19 inh: 15; PostGolgi yeast: -7; CYP2C9 act: 1; CYP2C19 act: 0.8; CYP2C9 inh: 4; PostGolgi ctrl: 13

What do the screens show for `COC(=O)C1=CNC=C(C(=O)OC)C1c1cccc(OC)c1`?
CYP2C19 inh: 86*; PostGolgi yeast: 22; CYP2C9 act: 0.2; CYP2C19 act: 0.1; CYP2C9 inh: 79*; PostGolgi ctrl: 1

How did C=CCC1c2cccc(C(=O)OC)c2C(=O)N1c1ccccc1 (centres undefined) do in these assays?
CYP2C19 inh: 38; PostGolgi yeast: -3; CYP2C9 act: 0.9; CYP2C19 act: 0.6; CYP2C9 inh: 12; PostGolgi ctrl: 16

What do the screens show for `O=C(c1cc2ccccc2oc1=O)N(Cc1ccco1)CC1CCCO1` (centres undefined)?
CYP2C19 inh: 12; PostGolgi yeast: 2; CYP2C9 act: 0.5; CYP2C19 act: 0.9; CYP2C9 inh: 55*; PostGolgi ctrl: -3

Results for CC1=C(C(=O)OCC(C)C)C(c2cc3c(cc2Br)OCO3)NC(=O)N1C (centres undefined) ?
CYP2C19 inh: 84*; PostGolgi yeast: -2; CYP2C9 act: 0.3; CYP2C19 act: 0.2; CYP2C9 inh: 72*; PostGolgi ctrl: 38*

What do the screens show for `CC(C)COc1ccc(CSCCNC(=S)Nc2ccccc2)cc1`?
CYP2C19 inh: 36; PostGolgi yeast: -5; CYP2C9 act: 0.4; CYP2C19 act: 0.6; CYP2C9 inh: 58*; PostGolgi ctrl: 19

What do the screens show for `Cc1ccc2c(c1)cc(CN(Cc1ccco1)C(=O)COc1ccccc1)c1nnnn12`?
CYP2C19 inh: 6; PostGolgi yeast: 5; CYP2C9 act: 0.8; CYP2C19 act: 0.9; CYP2C9 inh: 19; PostGolgi ctrl: 42*

What do the screens show for `CCOC(=O)C1(Cc2ccc(O)cc2)NC(c2ccco2)C2C(=O)N(c3ccccc3F)C(=O)C21` (centres undefined)?
CYP2C19 inh: 4; PostGolgi yeast: -2; CYP2C9 act: 0.9; CYP2C19 act: 1; CYP2C9 inh: 14; PostGolgi ctrl: 8

How did COC(=O)c1sccc1NC(=O)CN(C)NS(=O)(=O)c1ccc(F)cc1 do in these assays?
CYP2C19 inh: 17; PostGolgi yeast: -13; CYP2C9 act: 0.1; CYP2C19 act: 0.8; CYP2C9 inh: 91*; PostGolgi ctrl: 17

Results for COC(=O)c1cc(OC)c(OC)cc1NC(=O)c1ccc(OC)c(OC)c1 ?
CYP2C19 inh: 9; PostGolgi yeast: 3; CYP2C9 act: 1.1; CYP2C19 act: 0.9; CYP2C9 inh: -11; PostGolgi ctrl: 7

What do the screens show for `CCOc1ccc2nc(-c3ccccc3)[nH]c2c1`?
CYP2C19 inh: 26; PostGolgi yeast: 0; CYP2C9 act: 0.9; CYP2C19 act: 0.7; CYP2C9 inh: 12; PostGolgi ctrl: 5

How did COc1ccc2[nH]c3c(N4CCN(Cc5ccc6c(c5)OCO6)CC4)ncnc3c2c1 do in these assays?
CYP2C19 inh: 58*; PostGolgi yeast: 22; CYP2C9 act: 0.2; CYP2C19 act: 0.4; CYP2C9 inh: 82*; PostGolgi ctrl: -6

How did CC(=O)c1ccc(NS(=O)(=O)Cc2ccccc2)cc1 do in these assays?
CYP2C19 inh: 93*; PostGolgi yeast: -3; CYP2C9 act: 0; CYP2C19 act: 0.1; CYP2C9 inh: 97*; PostGolgi ctrl: 4

Results for CSc1ccc(/C=N\NC(=O)CNc2ccc(C)cc2)cc1 ?
CYP2C19 inh: 39; PostGolgi yeast: -7; CYP2C9 act: 0.7; CYP2C19 act: 0.6; CYP2C9 inh: 30; PostGolgi ctrl: -9

Results for CN(C)S(=O)(=O)c1ccc(C(=O)Oc2cc(=O)[nH]c3ccccc23)cc1 ?
CYP2C19 inh: 14; PostGolgi yeast: -7; CYP2C9 act: 0.9; CYP2C19 act: 0.9; CYP2C9 inh: 12; PostGolgi ctrl: -5
